# Data published in ChEMBL document CHEMBL1961873, “Compounds: GSK PKIS; Assays: Nanosyn kinase panel” (2012).
# Tests used:
# [1] = target: Tyrosine-protein kinase CSK (Homo sapiens) (UniProt P41240); conditions: at 1 µM;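 note: each value is an averaged inhibition reading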
# [2] = target: T1, Discoidin domain-containing receptor 2 (Homo sapiens) (UniProt Q16832); conditions: at 0.1 µM
# T1 sequence (whole entry): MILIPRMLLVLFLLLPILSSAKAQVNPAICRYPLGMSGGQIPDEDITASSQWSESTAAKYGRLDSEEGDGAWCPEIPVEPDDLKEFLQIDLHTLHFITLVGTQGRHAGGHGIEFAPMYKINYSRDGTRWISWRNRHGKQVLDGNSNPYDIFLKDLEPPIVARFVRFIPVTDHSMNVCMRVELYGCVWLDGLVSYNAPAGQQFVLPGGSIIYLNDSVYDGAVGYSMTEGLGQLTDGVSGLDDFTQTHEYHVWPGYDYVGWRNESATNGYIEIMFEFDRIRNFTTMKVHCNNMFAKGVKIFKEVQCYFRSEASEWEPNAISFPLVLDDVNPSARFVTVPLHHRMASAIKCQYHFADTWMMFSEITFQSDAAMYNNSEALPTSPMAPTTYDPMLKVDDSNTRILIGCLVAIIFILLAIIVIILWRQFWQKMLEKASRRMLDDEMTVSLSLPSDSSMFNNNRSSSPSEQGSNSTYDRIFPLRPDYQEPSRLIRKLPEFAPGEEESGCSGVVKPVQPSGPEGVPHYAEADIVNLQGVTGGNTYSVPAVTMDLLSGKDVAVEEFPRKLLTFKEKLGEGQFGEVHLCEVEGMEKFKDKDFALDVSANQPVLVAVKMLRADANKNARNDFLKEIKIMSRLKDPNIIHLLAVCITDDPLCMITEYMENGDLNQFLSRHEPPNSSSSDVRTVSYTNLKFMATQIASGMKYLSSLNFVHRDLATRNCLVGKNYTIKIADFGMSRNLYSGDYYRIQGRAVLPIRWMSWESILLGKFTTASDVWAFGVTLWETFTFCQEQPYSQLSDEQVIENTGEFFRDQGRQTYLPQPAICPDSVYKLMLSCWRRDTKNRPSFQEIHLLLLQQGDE
# [3] = target: T1, Discoidin domain-containing receptor 2 (Homo sapiens); conditions: at 1 µM
# [4] = target: Epidermal growth factor receptor (Homo sapiens) (UniProt P00533); conditions: at 0.1 µM
# [5] = target: Epidermal growth factor receptor (Homo sapiens) (UniProt P00533); conditions: at 1 µM
# [6] = system: Epidermal growth factor receptor (Homo sapiens), P00533 [L858R]; conditions: at 0.1 µM
# Chain of Epidermal growth factor receptor (Homo sapiens), P00533 [L858R] (P00533 whole entry L858R): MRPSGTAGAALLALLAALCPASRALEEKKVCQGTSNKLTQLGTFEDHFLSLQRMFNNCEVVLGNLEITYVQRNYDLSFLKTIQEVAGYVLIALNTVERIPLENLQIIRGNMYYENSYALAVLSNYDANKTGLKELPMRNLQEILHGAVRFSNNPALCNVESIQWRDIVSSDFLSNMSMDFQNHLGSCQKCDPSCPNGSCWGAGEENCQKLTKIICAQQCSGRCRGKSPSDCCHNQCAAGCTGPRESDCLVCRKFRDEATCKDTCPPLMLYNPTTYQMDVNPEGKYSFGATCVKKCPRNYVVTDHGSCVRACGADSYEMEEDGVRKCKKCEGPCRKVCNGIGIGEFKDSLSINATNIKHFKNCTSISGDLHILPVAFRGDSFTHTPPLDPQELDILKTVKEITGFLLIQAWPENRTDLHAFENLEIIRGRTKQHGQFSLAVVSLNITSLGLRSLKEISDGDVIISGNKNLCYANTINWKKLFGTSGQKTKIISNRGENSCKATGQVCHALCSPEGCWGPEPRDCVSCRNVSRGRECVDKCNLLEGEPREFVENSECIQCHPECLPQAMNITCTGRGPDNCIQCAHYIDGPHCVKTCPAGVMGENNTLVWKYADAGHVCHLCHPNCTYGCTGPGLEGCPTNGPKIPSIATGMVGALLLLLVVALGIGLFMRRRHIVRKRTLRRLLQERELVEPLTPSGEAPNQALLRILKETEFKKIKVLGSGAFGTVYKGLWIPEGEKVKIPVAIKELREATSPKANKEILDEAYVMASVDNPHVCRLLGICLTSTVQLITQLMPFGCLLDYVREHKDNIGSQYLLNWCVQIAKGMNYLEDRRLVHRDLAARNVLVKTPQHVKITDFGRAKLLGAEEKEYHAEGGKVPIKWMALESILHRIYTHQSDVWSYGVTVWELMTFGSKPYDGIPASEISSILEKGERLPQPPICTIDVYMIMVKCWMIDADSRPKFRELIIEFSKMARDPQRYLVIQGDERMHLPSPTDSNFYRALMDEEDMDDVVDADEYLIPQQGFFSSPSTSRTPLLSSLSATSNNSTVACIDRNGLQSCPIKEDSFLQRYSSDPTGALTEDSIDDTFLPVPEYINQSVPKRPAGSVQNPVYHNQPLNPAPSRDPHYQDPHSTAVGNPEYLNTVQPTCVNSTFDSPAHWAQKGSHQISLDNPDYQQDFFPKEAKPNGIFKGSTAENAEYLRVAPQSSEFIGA
# [7] = system: Epidermal growth factor receptor (Homo sapiens), P00533 [L858R]; conditions: at 1 µM
# [8] = system: Epidermal growth factor receptor (Homo sapiens), P00533 [L861Q]; conditions: at 0.1 µM
# Chain of Epidermal growth factor receptor (Homo sapiens), P00533 [L861Q] (P00533 whole entry L861Q): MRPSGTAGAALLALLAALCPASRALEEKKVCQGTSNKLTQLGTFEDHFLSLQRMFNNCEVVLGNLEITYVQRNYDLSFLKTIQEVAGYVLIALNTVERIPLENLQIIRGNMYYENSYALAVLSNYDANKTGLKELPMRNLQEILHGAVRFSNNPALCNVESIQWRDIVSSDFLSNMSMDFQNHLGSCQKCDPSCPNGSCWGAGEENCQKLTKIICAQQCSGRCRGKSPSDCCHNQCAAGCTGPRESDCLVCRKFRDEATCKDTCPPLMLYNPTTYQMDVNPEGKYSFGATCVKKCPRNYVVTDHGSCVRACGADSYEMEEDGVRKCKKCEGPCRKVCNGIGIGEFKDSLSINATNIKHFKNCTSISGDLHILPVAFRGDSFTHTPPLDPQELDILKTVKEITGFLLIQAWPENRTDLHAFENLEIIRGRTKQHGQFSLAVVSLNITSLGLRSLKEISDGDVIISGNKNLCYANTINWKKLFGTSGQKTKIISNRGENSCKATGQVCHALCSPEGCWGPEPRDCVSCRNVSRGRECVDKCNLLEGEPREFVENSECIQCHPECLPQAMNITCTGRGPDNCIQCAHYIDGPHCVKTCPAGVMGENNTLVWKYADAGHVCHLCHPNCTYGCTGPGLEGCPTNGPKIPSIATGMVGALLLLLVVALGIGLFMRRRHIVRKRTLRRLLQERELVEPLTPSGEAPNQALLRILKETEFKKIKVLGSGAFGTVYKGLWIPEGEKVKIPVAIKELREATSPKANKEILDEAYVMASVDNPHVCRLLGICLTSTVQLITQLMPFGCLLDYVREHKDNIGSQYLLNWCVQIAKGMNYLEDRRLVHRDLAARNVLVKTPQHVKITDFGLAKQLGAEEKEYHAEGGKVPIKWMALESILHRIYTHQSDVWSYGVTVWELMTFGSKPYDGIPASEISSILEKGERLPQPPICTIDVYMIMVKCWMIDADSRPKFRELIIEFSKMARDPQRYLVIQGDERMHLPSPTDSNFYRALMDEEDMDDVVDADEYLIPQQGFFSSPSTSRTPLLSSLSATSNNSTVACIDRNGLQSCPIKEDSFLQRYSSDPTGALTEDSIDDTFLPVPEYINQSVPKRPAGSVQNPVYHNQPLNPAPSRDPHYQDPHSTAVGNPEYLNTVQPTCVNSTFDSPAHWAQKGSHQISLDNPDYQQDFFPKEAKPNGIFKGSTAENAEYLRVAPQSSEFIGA
# [9] = system: Epidermal growth factor receptor (Homo sapiens), P00533 [L861Q]; conditions: at 1 µM
# [10] = system: Epidermal growth factor receptor (Homo sapiens), P00533 [T790M]; conditions: at 0.1 µM
# [11] = system: Epidermal growth factor receptor (Homo sapiens), P00533 [T790M]; conditions: at 1 µM
# [12] = system: Epidermal growth factor receptor (Homo sapiens), P00533 [L858R,T790M]; conditions: at 0.1 µM
# [13] = system: Epidermal growth factor receptor (Homo sapiens), P00533 [L858R,T790M]; conditions: at 1 µM
# [14] = target: Ephrin type-A receptor 2 (Homo sapiens) (UniProt P29317); conditions: at 0.1 µM
# Chain of Ephrin type-A receptor 2 (Homo sapiens) (P29317 whole entry): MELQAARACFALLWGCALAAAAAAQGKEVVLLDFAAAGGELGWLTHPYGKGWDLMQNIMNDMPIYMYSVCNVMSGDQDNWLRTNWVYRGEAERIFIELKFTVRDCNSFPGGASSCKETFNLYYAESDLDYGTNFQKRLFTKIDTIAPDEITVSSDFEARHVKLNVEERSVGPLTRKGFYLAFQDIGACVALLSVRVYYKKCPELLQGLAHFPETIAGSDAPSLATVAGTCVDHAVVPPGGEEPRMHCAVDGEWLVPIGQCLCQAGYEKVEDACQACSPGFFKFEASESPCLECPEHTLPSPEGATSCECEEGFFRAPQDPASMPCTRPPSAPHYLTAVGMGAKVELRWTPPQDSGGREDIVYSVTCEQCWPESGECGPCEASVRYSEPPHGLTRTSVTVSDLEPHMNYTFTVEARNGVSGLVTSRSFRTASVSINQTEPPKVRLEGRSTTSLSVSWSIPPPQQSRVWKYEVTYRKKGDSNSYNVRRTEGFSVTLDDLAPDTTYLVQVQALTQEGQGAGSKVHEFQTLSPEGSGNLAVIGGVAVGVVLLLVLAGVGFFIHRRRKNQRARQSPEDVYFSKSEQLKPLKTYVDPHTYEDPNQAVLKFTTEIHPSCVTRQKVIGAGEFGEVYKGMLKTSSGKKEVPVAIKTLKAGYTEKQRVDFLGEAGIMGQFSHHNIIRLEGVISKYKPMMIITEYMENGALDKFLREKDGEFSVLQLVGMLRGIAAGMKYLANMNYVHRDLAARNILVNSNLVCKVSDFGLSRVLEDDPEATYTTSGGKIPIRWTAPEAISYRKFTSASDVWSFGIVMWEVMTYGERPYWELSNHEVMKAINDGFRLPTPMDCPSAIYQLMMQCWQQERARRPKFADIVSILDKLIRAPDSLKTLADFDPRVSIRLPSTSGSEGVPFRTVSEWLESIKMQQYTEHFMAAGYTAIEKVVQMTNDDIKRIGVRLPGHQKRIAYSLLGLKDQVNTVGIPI
# [15] = target: Ephrin type-A receptor 2 (Homo sapiens) (UniProt P29317); conditions: at 1 µM
# [16] = target: T2, Ephrin type-A receptor 3 (Homo sapiens) (UniProt P29320); conditions: at 0.1 µM
# T2 sequence (whole entry): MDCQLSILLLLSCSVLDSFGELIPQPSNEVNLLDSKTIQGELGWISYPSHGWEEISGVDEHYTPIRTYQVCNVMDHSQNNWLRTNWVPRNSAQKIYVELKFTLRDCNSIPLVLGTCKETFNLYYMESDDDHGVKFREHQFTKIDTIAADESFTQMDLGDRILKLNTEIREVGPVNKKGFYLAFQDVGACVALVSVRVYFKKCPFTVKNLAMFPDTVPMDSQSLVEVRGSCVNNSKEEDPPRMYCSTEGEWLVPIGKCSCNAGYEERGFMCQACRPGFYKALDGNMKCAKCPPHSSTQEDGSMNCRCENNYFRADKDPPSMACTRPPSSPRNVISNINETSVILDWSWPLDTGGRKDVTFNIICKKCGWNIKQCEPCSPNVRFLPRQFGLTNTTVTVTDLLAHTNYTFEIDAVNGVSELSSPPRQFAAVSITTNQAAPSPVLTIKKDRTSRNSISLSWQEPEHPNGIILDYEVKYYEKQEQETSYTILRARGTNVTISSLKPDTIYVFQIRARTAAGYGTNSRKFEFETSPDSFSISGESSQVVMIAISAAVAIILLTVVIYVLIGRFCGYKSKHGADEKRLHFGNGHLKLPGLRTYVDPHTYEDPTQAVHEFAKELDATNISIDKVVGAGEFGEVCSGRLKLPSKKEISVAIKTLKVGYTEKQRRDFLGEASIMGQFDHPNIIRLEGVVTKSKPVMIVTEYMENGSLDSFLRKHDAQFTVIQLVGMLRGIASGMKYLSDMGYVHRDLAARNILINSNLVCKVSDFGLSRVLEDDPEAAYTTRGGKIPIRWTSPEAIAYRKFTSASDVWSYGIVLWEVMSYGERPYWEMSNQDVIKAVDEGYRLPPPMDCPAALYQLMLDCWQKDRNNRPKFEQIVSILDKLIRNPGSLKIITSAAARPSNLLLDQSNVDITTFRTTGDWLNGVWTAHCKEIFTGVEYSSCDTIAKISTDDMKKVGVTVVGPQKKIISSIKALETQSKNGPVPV
# [17] = target: T2, Ephrin type-A receptor 3 (Homo sapiens); conditions: at 1 µM
# [18] = target: Ephrin type-A receptor 4 (Homo sapiens) (UniProt P54764); conditions: at 0.1 µM
# Chain of Ephrin type-A receptor 4 (Homo sapiens) (P54764 whole entry): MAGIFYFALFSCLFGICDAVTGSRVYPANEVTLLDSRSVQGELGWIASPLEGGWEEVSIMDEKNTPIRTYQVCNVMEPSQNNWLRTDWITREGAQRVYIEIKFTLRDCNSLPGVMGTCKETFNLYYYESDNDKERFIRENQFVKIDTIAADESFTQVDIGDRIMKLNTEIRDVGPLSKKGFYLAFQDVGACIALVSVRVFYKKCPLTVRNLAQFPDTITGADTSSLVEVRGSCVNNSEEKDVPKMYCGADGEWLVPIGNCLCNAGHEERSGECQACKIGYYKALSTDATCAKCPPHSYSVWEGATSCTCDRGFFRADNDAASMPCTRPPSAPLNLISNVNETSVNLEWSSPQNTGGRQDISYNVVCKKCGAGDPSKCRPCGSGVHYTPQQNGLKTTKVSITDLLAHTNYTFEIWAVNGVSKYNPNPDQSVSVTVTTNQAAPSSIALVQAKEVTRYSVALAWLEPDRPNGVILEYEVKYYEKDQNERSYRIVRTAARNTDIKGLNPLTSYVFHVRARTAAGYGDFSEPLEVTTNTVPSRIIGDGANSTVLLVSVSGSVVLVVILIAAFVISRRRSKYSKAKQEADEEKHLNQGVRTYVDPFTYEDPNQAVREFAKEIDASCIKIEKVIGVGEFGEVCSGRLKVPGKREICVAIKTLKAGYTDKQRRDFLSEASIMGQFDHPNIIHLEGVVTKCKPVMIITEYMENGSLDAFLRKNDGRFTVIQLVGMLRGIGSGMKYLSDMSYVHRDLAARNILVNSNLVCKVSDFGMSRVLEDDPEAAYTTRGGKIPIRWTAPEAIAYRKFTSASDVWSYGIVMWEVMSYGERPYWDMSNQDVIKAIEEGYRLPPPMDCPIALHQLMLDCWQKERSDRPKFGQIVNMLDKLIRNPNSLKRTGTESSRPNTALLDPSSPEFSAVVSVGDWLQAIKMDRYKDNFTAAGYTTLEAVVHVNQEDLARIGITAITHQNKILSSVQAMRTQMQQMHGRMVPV
# [19] = target: Ephrin type-A receptor 4 (Homo sapiens) (UniProt P54764); conditions: at 1 µM
# [20] = target: T3, Ephrin type-B receptor 2 (Homo sapiens) (UniProt P29323); conditions: at 0.1 µM;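 note: reported as mean inhibition of EPHB2, from the GSK PKIS dataset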
# T3 sequence (whole entry): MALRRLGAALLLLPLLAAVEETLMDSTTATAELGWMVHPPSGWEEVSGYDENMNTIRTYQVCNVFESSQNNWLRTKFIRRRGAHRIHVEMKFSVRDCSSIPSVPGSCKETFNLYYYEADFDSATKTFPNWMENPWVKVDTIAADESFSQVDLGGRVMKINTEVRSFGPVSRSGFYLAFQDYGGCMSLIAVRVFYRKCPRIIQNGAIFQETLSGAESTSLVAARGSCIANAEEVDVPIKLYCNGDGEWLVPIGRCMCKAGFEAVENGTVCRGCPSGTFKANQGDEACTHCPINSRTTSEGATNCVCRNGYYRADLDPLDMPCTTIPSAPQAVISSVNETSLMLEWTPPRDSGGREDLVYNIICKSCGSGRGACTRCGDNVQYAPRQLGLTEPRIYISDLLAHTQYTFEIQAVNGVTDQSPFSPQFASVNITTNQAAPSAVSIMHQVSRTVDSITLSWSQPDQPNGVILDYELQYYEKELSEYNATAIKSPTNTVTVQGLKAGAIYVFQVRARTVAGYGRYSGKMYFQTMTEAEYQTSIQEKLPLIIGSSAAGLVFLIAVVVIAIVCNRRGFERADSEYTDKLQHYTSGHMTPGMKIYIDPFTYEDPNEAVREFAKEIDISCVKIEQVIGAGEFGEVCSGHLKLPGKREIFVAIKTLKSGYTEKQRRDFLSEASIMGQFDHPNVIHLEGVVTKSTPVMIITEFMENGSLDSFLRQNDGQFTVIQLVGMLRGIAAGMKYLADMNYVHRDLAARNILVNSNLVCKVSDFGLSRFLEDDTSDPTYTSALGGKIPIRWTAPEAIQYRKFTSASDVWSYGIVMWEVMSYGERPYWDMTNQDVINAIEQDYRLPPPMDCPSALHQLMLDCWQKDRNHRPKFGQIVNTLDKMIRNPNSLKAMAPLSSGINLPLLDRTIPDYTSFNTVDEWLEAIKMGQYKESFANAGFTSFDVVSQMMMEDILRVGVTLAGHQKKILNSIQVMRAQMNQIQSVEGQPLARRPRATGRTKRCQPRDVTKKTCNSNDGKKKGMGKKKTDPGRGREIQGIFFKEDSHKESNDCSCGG
# Chain of Tyrosine-protein kinase CSK (Homo sapiens) (P41240 2-450 limits assumed): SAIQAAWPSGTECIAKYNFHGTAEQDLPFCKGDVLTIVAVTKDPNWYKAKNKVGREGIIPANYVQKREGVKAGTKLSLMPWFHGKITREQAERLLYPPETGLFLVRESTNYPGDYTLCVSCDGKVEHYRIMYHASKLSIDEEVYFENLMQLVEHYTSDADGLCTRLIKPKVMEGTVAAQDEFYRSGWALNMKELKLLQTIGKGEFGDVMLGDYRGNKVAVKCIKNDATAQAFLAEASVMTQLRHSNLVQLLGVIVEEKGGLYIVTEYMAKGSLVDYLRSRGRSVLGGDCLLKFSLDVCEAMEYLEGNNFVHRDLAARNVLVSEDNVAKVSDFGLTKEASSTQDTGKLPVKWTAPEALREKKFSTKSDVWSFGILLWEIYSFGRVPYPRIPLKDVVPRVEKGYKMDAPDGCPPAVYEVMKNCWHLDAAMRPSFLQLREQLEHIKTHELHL
SMILES,inhibition [1] [%],inhibition [2] [%],inhibition [3] [%],inhibition [4] [%],inhibition [5] [%],inhibition [6] [%],inhibition [7] [%],inhibition [8] [%],inhibition [9] [%],inhibition [10] [%],inhibition [11] [%],inhibition [12] [%],inhibition [13] [%],inhibition [14] [%],inhibition [15] [%],inhibition [16] [%],inhibition [17] [%],inhibition [18] [%],inhibition [19] [%],inhibition [20] [%]
c1ccc(Oc2ccc(Nc3ncc(-c4ccccc4)o3)cc2)cc1,1.07,0.51,0.6,1.92,3.79,1.22,0.93,1.49,3.06,0.57,0.24,-0.18,4.16,-2.63,-2.48,2.07,2.91,4.49,4.79,7.5
O=C1Nc2ccc(I)cc2C1=Cc1cc(Br)c(O)c(Br)c1,4.94,1.45,3.44,2.85,-1.18,-1.9,2.8,2.43,3.74,0.08,1.77,-1.49,-1.12,1.35,1.12,1.79,4.64,7.31,9.77,5.47
COc1cc(Nc2ncc(-c3ccccc3)o2)cc(OC)c1OC,-0.86,0.74,8.58,6.02,13.8,-1.09,-0.27,0.27,0.17,0.05,1.16,-0.28,-0.54,-3.3,-1.26,-6.76,-5.8,-7.25,1.47,-1.44
CN(C)CCOc1ccc(-c2cc(-c3ccc4c(c3)CCC4=NO)c(-c3ccncc3)o2)cc1,-1.46,0.26,1.8,4.94,7.65,-0.5,7.4,-0.03,4.41,-1.42,0.59,-2.24,-0.02,-1.99,-3.05,0.49,-1.83,-1.28,0.81,-5.39
COc1cc(C)c(N(C)C(=O)CN(C)C)cc1Nc1nc(Nc2cccc(F)c2C(N)=O)c2cc[nH]c2n1,-1.53,0.29,0.56,-4.88,-1.47,-1.11,1.56,1.84,-2.41,0.93,1.09,-0.19,1.92,-2.68,-4.61,-1.1,-3.2,3.77,-1.31,2.81
Fc1ccc(-c2ncn(CCCN3CCOCC3)c2-c2ccncc2)cc1,-6.18,0.11,-0.13,0.44,1.09,-0.51,-2.87,-1.64,-2.82,-1.82,-1.55,-3.9,1.72,0.95,1.3,1.04,0.84,1.1,-5.4,-4.85
CS(=O)(=O)CCNCc1cc(-c2cc3c(Nc4ccc(OCc5cccc(F)c5)c(Cl)c4)ncnc3s2)cs1,4.58,4.67,6.01,61.5,83.7,18.1,61.2,31.4,57.8,0.98,6.23,1.25,6.55,0.54,-0.67,1.87,2.18,8.11,10.4,12.3
Cc1ccc(C(=O)NC2CCC2)cc1-c1ccc(C(=O)NCC2CC2)cc1,0.62,0.33,1.1,10.4,7.15,3.77,4.05,4.21,4.15,1.73,-0.05,0.49,1.53,0.5,0.07,2.96,4.24,4.02,0.68,6.98
COc1ccc2cc(-c3c(-c4ccncc4)nc(-c4ccc([S+](C)[O-])cc4C)n3C)ccc2c1 (stereo not given),-1.23,-2.64,-4.31,2.02,7.54,-1.17,5.96,-0.12,9.44,-0.7,0.13,-3,3.5,-1.85,-0.23,-1.34,-0.2,-0.17,18.6,1.99
Fc1ccc(-c2ncn(C3CCNCC3)c2-c2ccnc(Oc3ccc(Oc4ccccc4)cc3)n2)cc1,3.28,2.83,14.8,2.08,4.02,-0.18,11.3,2.06,6.3,1.46,4.11,1.7,6.06,1.86,1.01,2.44,4.03,6.9,7.87,7.52
NS(=O)(=O)c1ccc(Nc2cc(-c3ccc(O)c(F)c3)n[nH]2)cc1,-6.35,-0.38,18.8,0.49,3.68,-2.81,-2,-1.84,0.29,-1.07,-0.95,-2.9,-4.28,-1.33,-1.33,-4.5,-0.8,-6.46,-5.56,-3.09
CCc1nccc2c1nc(-c1nonc1N)n2CC,-3.01,1.17,2.38,6.7,7.54,0.22,-2.09,-1.13,-0.05,-1.16,-1.27,-0.81,1.48,0.61,0.69,-0.26,1.46,0.87,-5.92,-5.8
COc1cc(Nc2ncc3c(C)nc(-c4cccc(Oc5ccccc5)c4)n3n2)cc(OC)c1OC,0.83,1.95,0.6,-0.83,3.44,2.38,1.65,0.98,-0.89,1.28,-1.01,1.23,-0.96,1.16,-0.33,3.2,1.56,5.4,3.74,4.87
